In PubChem BioAssay one finds z-score and percent of negative control (+Dex) data, which are given here for 15 molecules.

Structures are written as SMILES. The source made the active and inactive calls. The rule behind the calls is not given here.

One assay in a line: altered dexamethasone sensitivity, NF-kB reporter, cell-based, luciferase, IL-1B stimulus (AID 624486).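 For percent of negative control (+Dex): 100% = mean signal of vehicle control wells on the plate.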 The conditions noted are these: IL-1B + dexamethasone, luminescence; percent of negative control (+Dex): actives lie on both sides, concentration not given here; z-score: measured here: IL-1B alone, no Dex.
For `NC(=O)Cc1ccccc1Oc1nccc(-c2c(-c3ccc(F)cc3)ncn2C2CCNCC2)n1`, the z-score was determined as 0.475 and the percent of negative control (+Dex) was 105% (inactive).
Regarding `NC(=O)c1cccc(Nc2nccc(Nc3cccc4[nH]ncc34)n2)c1`, the z-score was found to be 0.725 and the percent of negative control (+Dex) is 95.5% (inactive).
For `CCS(=O)(=O)c1ccc(OC)c(Nc2ncc(-c3cccc(C(C)=O)c3)o2)c1`, in that order: 0.415 and 87% (inactive).
The corresponding values for `CS(=O)(=O)CCNCc1ccoc1-c1ccc2ncnc(Nc3ccc(OCc4ccccc4)cc3)c2c1` are -0.675 and 80% (inactive).
The corresponding values for `COc1cccc(-n2ncc3c(N/N=C/c4ccc(S(C)(=O)=O)cc4)ncnc32)c1` are 0.965 and 136% (active).
Consider `COc1cccc(Nc2nccc(-c3cnn4ncccc34)n2)c1`, for which the percent of negative control (+Dex) was 3% (active) and the z-score was -9.21.
For `COC(=O)Nc1nc2ccc(Sc3ccc(NC(=O)Nc4cc(C(F)(F)F)ccc4F)cc3)cc2[nH]1`, in that order: 96.5% (inactive) and -0.175.
The corresponding values for `NC(=O)c1sc(-n2cnc3ccccc32)cc1OCc1ccccc1Br` are 101% (inactive) and 0.185.
For `Nc1nonc1-c1nc2cnccc2n1C1CC1`, in that order: 45% (active) and -5.63.
In the case of `NC(=O)c1cc(-c2ccc(F)cc2)cc(-c2ccncc2)c1N`, the z-score was determined as 0.27 and the percent of negative control (+Dex) was 92.5% (inactive).
For `O=C(Nc1ccc(Oc2ccc3nc(NC(=O)c4ccco4)[nH]c3c2)cc1)Nc1cc(C(F)(F)F)ccc1F`, in that order: -2.38 and 81.5% (inactive).
For `Cc1cccc(Nc2ncc(-c3ccccc3)o2)c1`, in that order: 15.2 and 272% (active).
With `CS(=O)(=O)CCNCc1coc(-c2ccc3ncnc(Nc4ccc(OCc5ccccc5)cc4)c3c2)c1`, the z-score was -0.13 and the percent of negative control (+Dex) is 90% (inactive).
For `COc1cc2ncn(-c3cc(OCc4ccccc4Cl)c(C(N)=O)s3)c2cc1OC`, in that order: 0.395 and 112% (inactive).
As for `COc1cc2ncn(-c3cc(OCCc4ccccc4)c(C(N)=O)s3)c2cc1OC`, the percent of negative control (+Dex) was 95% (inactive) and the z-score is 0.89.

Another assay is described as follows: C. elegans survival during P. aeruginosa infection – whole organism (AID 651566).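 Note: tested at 14 µM; sign flipped so higher z means a lower ratio.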 The note with it: C. elegans killed by P. aeruginosa, survival ratio.
In the case of `NC(=O)Cc1ccccc1Oc1nccc(-c2c(-c3ccc(F)cc3)ncn2C2CCNCC2)n1`, the z-score is -0.78 (inactive).
Same read-out and setting: the figure for `NC(=O)c1cccc(Nc2nccc(Nc3cccc4[nH]ncc34)n2)c1` is -0.905 (inactive).
For `CCS(=O)(=O)c1ccc(OC)c(Nc2ncc(-c3cccc(C(C)=O)c3)o2)c1`, the z-score was 0.56 (inactive).
Consider `CS(=O)(=O)CCNCc1ccoc1-c1ccc2ncnc(Nc3ccc(OCc4ccccc4)cc3)c2c1`, for which the z-score was 0.33 (inactive).
On the same count and under the same terms, the figure for `COc1cccc(-n2ncc3c(N/N=C/c4ccc(S(C)(=O)=O)cc4)ncnc32)c1` is -1.31 (inactive).
Same read-out and setting: the figure for `COc1cccc(Nc2nccc(-c3cnn4ncccc34)n2)c1` is 0.695 (inactive); for `COC(=O)Nc1nc2ccc(Sc3ccc(NC(=O)Nc4cc(C(F)(F)F)ccc4F)cc3)cc2[nH]1` it is -0.56 (inactive).
On the same count and under the same terms, the figure for `NC(=O)c1sc(-n2cnc3ccccc32)cc1OCc1ccccc1Br` is -0.075 (inactive); for `Nc1nonc1-c1nc2cnccc2n1C1CC1` it is -0.345 (inactive).
With `NC(=O)c1cc(-c2ccc(F)cc2)cc(-c2ccncc2)c1N`, the z-score was 0.64 (inactive).
On the same count and under the same terms, then `O=C(Nc1ccc(Oc2ccc3nc(NC(=O)c4ccco4)[nH]c3c2)cc1)Nc1cc(C(F)(F)F)ccc1F`, with -0.605 (inactive).
As for `Cc1cccc(Nc2ncc(-c3ccccc3)o2)c1`, the z-score is -1.25 (inactive).
As for `CS(=O)(=O)CCNCc1coc(-c2ccc3ncnc(Nc4ccc(OCc5ccccc5)cc4)c3c2)c1`, the z-score was -0.225 (inactive).
On to `COc1cc2ncn(-c3cc(OCc4ccccc4Cl)c(C(N)=O)s3)c2cc1OC`, for which the z-score is -0.73 (inactive).
On the same count and under the same terms, the figure for `COc1cc2ncn(-c3cc(OCCc4ccccc4)c(C(N)=O)s3)c2cc1OC` is -0.32 (inactive).

The next assay can be described thus: pro-inflammatory signaling induction in mouse macrophages – cell-based, murine, luminescence (AID 652131). The note with it: murine macrophage pro-inflammatory reporter, stronger effect = higher value.
For `NC(=O)Cc1ccccc1Oc1nccc(-c2c(-c3ccc(F)cc3)ncn2C2CCNCC2)n1`, the z-score is 0.598 (inactive).
Same read-out and setting: then `NC(=O)c1cccc(Nc2nccc(Nc3cccc4[nH]ncc34)n2)c1`, with 1.14 (inactive); and `CCS(=O)(=O)c1ccc(OC)c(Nc2ncc(-c3cccc(C(C)=O)c3)o2)c1`, with -0.091 (inactive).
On to `CS(=O)(=O)CCNCc1ccoc1-c1ccc2ncnc(Nc3ccc(OCc4ccccc4)cc3)c2c1`, for which the z-score was 3.01 (inactive).
On the same count and under the same terms, then `COc1cccc(-n2ncc3c(N/N=C/c4ccc(S(C)(=O)=O)cc4)ncnc32)c1`, with -0.723 (inactive); and `COc1cccc(Nc2nccc(-c3cnn4ncccc34)n2)c1`, with -1.68 (inactive); and `COC(=O)Nc1nc2ccc(Sc3ccc(NC(=O)Nc4cc(C(F)(F)F)ccc4F)cc3)cc2[nH]1`, with 1.3 (inactive).
On the same count and under the same terms, then `NC(=O)c1sc(-n2cnc3ccccc32)cc1OCc1ccccc1Br`, with 0.164 (inactive); and `Nc1nonc1-c1nc2cnccc2n1C1CC1`, with -0.857 (inactive); and `NC(=O)c1cc(-c2ccc(F)cc2)cc(-c2ccncc2)c1N`, with -0.928 (inactive).
As for `O=C(Nc1ccc(Oc2ccc3nc(NC(=O)c4ccco4)[nH]c3c2)cc1)Nc1cc(C(F)(F)F)ccc1F`, the z-score is -0.544 (inactive).
Still for that read-out and setting: the figure for `Cc1cccc(Nc2ncc(-c3ccccc3)o2)c1` is 1.33 (inactive).
Regarding `CS(=O)(=O)CCNCc1coc(-c2ccc3ncnc(Nc4ccc(OCc5ccccc5)cc4)c3c2)c1`, the z-score was 2.75 (inactive).
On the same count and under the same terms, then `COc1cc2ncn(-c3cc(OCc4ccccc4Cl)c(C(N)=O)s3)c2cc1OC`, with -0.517 (inactive); and `COc1cc2ncn(-c3cc(OCCc4ccccc4)c(C(N)=O)s3)c2cc1OC`, with 0.419 (inactive).
